Measurements: PubChem BioAssay AID2132 (NMMLSC, 2009)
Calls of active or inactive are those of the source.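 How the source made its calls: active means inhibition above 20%; inactive means the rest.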 Peptide text beside a SMILES is read from it. * marks the point of attachment. Cbz = O=C(OCc1ccccc1)*

Experiment: yeast 26S proteasome protease site inhibitors – biochemical, fluorogenic peptides, secondary, counter-screen for 26S proteasome disassembly project (AID 2132)
Conditions: fluorogenic peptide cleavage rate, with Suc-LLVY-amc, at 100 µM, active compounds read high

| Structure (SMILES) | inhibition |
| --- | --- |
| CC(=O)N1C(=O)C(=C2C=C(C)OC(C)=C2)c2ccccc21 | 45% (active) |
| CC(C)C[C@@H](C=O)NC(=O)[C@H](CC(C)C)NC(=O)[C@H](CC(C)C)NC(=O)OCc1ccccc1 (Cbz-Leu-Leu-Leu-aldehyde) | 97% (active) |
